Reference: article PMC5540273 (PLoS ONE, 2017)

These molecules were tested on ZAK. Settings: concentration: 1 μM, replicates: in singlicate; n = 1.
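Also: KINOMEscan kinase panel screen.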

Row | SMILES | %Inh [%]
1 | Nc1nc(N)c2nc(-c3ccccc3)[nH]c2n1 [SKF-12778] | 22
2 | COc1cc2nccc(Nc3cccc(Oc4ccccc4)c3)c2cc1OC.Cl [GW284543] | 17
3 | CCc1ccc(-c2ccc3c(c2)-c2nn(C)cc2S(=O)(=O)N3C)cc1 | 0
4 | O=C(NCc1cccs1)c1cc(C(=O)c2c(Cl)cccc2Cl)c[nH]1 [GW823670] | 0
5 | CCCC(=O)Nc1n[nH]c2ncc(-c3cccc4ccccc34)cc12 [SB-642057] | 54
6 | CCC(=O)c1c(-c2ccccc2)c2cc(Cl)ccc2c(=O)n1Cc1cc(S(C)(=O)=O)n(CC(F)F)n1 | 0
7 | Nc1ncnc2c1ncn2-c1cccc(F)c1 [SKF-97560] | 26
8 | Cc1c(Cn2c(C)nn3c(=O)cc(N4CCO[C@H](C)C4)nc23)cccc1C(F)(F)F [GSK2373690] | 9
9 | COc1cc(Nc2nccc(N3CCC(NC(=O)C4COc5ccccc5O4)C3)n2)cc(OC)c1OC (stereo not drawn) [GSK1379761] | 14
10 | Cc1ccccc1COc1cc(-n2cnc3cc(Cl)ccc32)sc1C(N)=O [GW813349] | 0
11 | Cc1ccc(-c2ccc3c(ccc4sc5c(c43)NC[C@@H](C)N=C5N(C)C)n2)cn1 | 0
12 | Fc1cccc(CSc2nnc(-c3ccc4c(c3)CCO4)o2)c1 | 0
13 | CN1C(=O)C(Nc2cc(Cl)c(O)c(Cl)c2)=C(c2ccc(Cl)cc2)C1=O [SB-404321] | 0
14 | CCC(=O)c1c(-c2ccccc2)c2cc(Cl)ccc2c(=O)n1Cc1ccc(C(=O)O)cc1 | 0
15 | COc1cc(Nc2nccc(N3CCC(NC(=O)C(C)c4ccc(Cl)cc4)C3)n2)cc(OC)c1OC (stereo not drawn) [GSK1379757] | 0
16 | C[C@@H]1CC[C@H](C(=O)NC2CCCCC2)CN1c1cc(-c2ccc3c(N)n[nH]c3c2)nc(N)n1 [GSK2291363] | 9
17 | COc1ccc(-c2coc3ccc(-c4nnc(SCc5cccc(C#N)c5)o4)cc23)cc1 | 23
18 | CCS(=O)c1ccc(-c2coc3ccc(-c4nnc(C)o4)cc23)cc1 (stereo not drawn) | 8

Row | SMILES | %Inh [%]
19 | Cc1cc(Nc2nc(-c3cccc(C)n3)nc3ccccc23)ccn1 [GW872411] | 0
20 | COC(=O)c1c(-c2ccccc2)c2cc(Br)ccc2c(=O)n1Cc1ccc(S(C)(=O)=O)cc1 | 32
21 | Nc1nccc2scc(-c3ccc4c(c3)CCN4C(=O)Cc3ccccc3)c12 [GSK2576924] | 0
22 | O=C(NCCNc1ccnc(Nc2ccc(F)cc2)n1)Nc1ccc2c(c1)OCO2 [GSK1379882] | 100
23 | COC(=O)c1c(-c2ccccc2)c2cc(Br)ccc2c(=O)n1Cc1ccc(NC(=O)CCC(=O)O)cc1 | 36
24 | Nc1ncnc2c1ncn2-c1ccc(Cl)cc1 [AH2635] | 0
25 | O=C(Nc1n[nH]c2cc(-c3ccccc3F)ccc12)C1CC1 [SB-733371] | 0
26 | Nc1n[nH]c2nnc(-c3ccccc3)c(-c3ccccc3)c12 [GW554060] | 5
27 | FC(F)(F)c1ccc(-c2ncn(CCCN3CCOCC3)c2-c2ccncc2)cc1 [SB-217780] | 17
28 | COc1ccc(-n2cnc3c(N)ncnc32)cc1 [SKF-97236] | 15
29 | CCC(=O)c1c(-c2ccccc2)c2cc(Cl)ccc2c(=O)n1Cc1cc(C(=O)NC2CC2)n(C)n1 | 23
30 | CCC(=O)c1c(-c2ccccc2)c2cc(Cl)ccc2c(=O)n1Cc1cc(S(C)(=O)=O)n(CCC(C)(C)O)n1 | 27
31 | COC(=O)c1c(-c2ccccc2)c2cc(C)ccc2c(=O)n1Cc1ccccc1 | 25
32 | COc1cc(Nc2ccnc3ccc(C(F)(F)F)cc23)cc(OC)c1OC [GW577382] | 12
33 | COc1ccc(-c2cc3c(C)nc(N)nc3n([C@H]3CC[C@H](OCCO)CC3)c2=O)cn1 | 1
34 | Cc1nnc(-c2ccc3ncn(-c4ccc(S(C)=O)cc4)c3c2)o1 (stereo not drawn) | 12
35 | COc1cc2ncn(-c3cc(OCc4ccc(S(C)(=O)=O)cc4)c(C(N)=O)s3)c2cc1OC [GW869979] | 0
36 | CCC(=O)c1c(-c2ccccc2)c2cc(Cl)ccc2c(=O)n1Cc1cc(S(C)(=O)=O)n(CC(N)=O)n1 | 0

Each molecule was assayed on ZAP70. Settings: concentration: 1 μM, replicates: in singlicate; n = 1.

Row | SMILES | %Inh [%]
37 | Nc1nc(N)c2nc(-c3ccccc3)[nH]c2n1 [SKF-12778] | 14
38 | COc1cc2nccc(Nc3cccc(Oc4ccccc4)c3)c2cc1OC.Cl [GW284543] | 0
39 | CCc1ccc(-c2ccc3c(c2)-c2nn(C)cc2S(=O)(=O)N3C)cc1 | 0
40 | O=C(NCc1cccs1)c1cc(C(=O)c2c(Cl)cccc2Cl)c[nH]1 [GW823670] | 0
41 | CCCC(=O)Nc1n[nH]c2ncc(-c3cccc4ccccc34)cc12 [SB-642057] | 0
42 | CCC(=O)c1c(-c2ccccc2)c2cc(Cl)ccc2c(=O)n1Cc1cc(S(C)(=O)=O)n(CC(F)F)n1 | 11
43 | Nc1ncnc2c1ncn2-c1cccc(F)c1 [SKF-97560] | 21
44 | Cc1c(Cn2c(C)nn3c(=O)cc(N4CCO[C@H](C)C4)nc23)cccc1C(F)(F)F [GSK2373690] | 0
45 | COc1cc(Nc2nccc(N3CCC(NC(=O)C4COc5ccccc5O4)C3)n2)cc(OC)c1OC (stereo not drawn) [GSK1379761] | 0
46 | Cc1ccccc1COc1cc(-n2cnc3cc(Cl)ccc32)sc1C(N)=O [GW813349] | 19
47 | Cc1ccc(-c2ccc3c(ccc4sc5c(c43)NC[C@@H](C)N=C5N(C)C)n2)cn1 | 0
48 | Fc1cccc(CSc2nnc(-c3ccc4c(c3)CCO4)o2)c1 | 0
49 | CN1C(=O)C(Nc2cc(Cl)c(O)c(Cl)c2)=C(c2ccc(Cl)cc2)C1=O [SB-404321] | 0
50 | CCC(=O)c1c(-c2ccccc2)c2cc(Cl)ccc2c(=O)n1Cc1ccc(C(=O)O)cc1 | 0
51 | COc1cc(Nc2nccc(N3CCC(NC(=O)C(C)c4ccc(Cl)cc4)C3)n2)cc(OC)c1OC (stereo not drawn) [GSK1379757] | 0
52 | C[C@@H]1CC[C@H](C(=O)NC2CCCCC2)CN1c1cc(-c2ccc3c(N)n[nH]c3c2)nc(N)n1 [GSK2291363] | 0
53 | COc1ccc(-c2coc3ccc(-c4nnc(SCc5cccc(C#N)c5)o4)cc23)cc1 | 0
54 | CCS(=O)c1ccc(-c2coc3ccc(-c4nnc(C)o4)cc23)cc1 (stereo not drawn) | 0

Row | SMILES | %Inh [%]
55 | Cc1cc(Nc2nc(-c3cccc(C)n3)nc3ccccc23)ccn1 [GW872411] | 0
56 | COC(=O)c1c(-c2ccccc2)c2cc(Br)ccc2c(=O)n1Cc1ccc(S(C)(=O)=O)cc1 | 0
57 | Nc1nccc2scc(-c3ccc4c(c3)CCN4C(=O)Cc3ccccc3)c12 [GSK2576924] | 0
58 | O=C(NCCNc1ccnc(Nc2ccc(F)cc2)n1)Nc1ccc2c(c1)OCO2 [GSK1379882] | 0
59 | COC(=O)c1c(-c2ccccc2)c2cc(Br)ccc2c(=O)n1Cc1ccc(NC(=O)CCC(=O)O)cc1 | 0
60 | Nc1ncnc2c1ncn2-c1ccc(Cl)cc1 [AH2635] | 0
61 | O=C(Nc1n[nH]c2cc(-c3ccccc3F)ccc12)C1CC1 [SB-733371] | 0
62 | Nc1n[nH]c2nnc(-c3ccccc3)c(-c3ccccc3)c12 [GW554060] | 0
63 | FC(F)(F)c1ccc(-c2ncn(CCCN3CCOCC3)c2-c2ccncc2)cc1 [SB-217780] | 12
64 | COc1ccc(-n2cnc3c(N)ncnc32)cc1 [SKF-97236] | 0
65 | CCC(=O)c1c(-c2ccccc2)c2cc(Cl)ccc2c(=O)n1Cc1cc(C(=O)NC2CC2)n(C)n1 | 0
66 | CCC(=O)c1c(-c2ccccc2)c2cc(Cl)ccc2c(=O)n1Cc1cc(S(C)(=O)=O)n(CCC(C)(C)O)n1 | 3
67 | COC(=O)c1c(-c2ccccc2)c2cc(C)ccc2c(=O)n1Cc1ccccc1 | 0
68 | COc1cc(Nc2ccnc3ccc(C(F)(F)F)cc23)cc(OC)c1OC [GW577382] | 0
69 | COc1ccc(-c2cc3c(C)nc(N)nc3n([C@H]3CC[C@H](OCCO)CC3)c2=O)cn1 | 0
70 | Cc1nnc(-c2ccc3ncn(-c4ccc(S(C)=O)cc4)c3c2)o1 (stereo not drawn) | 0
71 | COc1cc2ncn(-c3cc(OCc4ccc(S(C)(=O)=O)cc4)c(C(N)=O)s3)c2cc1OC [GW869979] | 17
72 | CCC(=O)c1c(-c2ccccc2)c2cc(Cl)ccc2c(=O)n1Cc1cc(S(C)(=O)=O)n(CC(N)=O)n1 | 0
